Screens from PubChem BioAssay.
USP8 inh – human USP8 deubiquitinase inhibition; P40818; 47,000 tested, 4.2% active; inhibition, % at 20 µM; purified USP8, Ub-rhodamine cleavage fluorescence, 30 min
USP17 block – human USP17-like deubiquitinase inhibition | 47,000 tested, 6.5% active | inhibition, % at 50 µM | purified USP17, Ub-rhodamine cleavage fluorescence, 3 h | AID 1645855 | A8MUK1
USP30 block – inhibitors of human USP30 deubiquitinase | Q70CQ3 | purified USP30, Ub-rhodamine cleavage fluorescence | inhibition, % at 25 µM | 47,000 tested, 5.3% active | AID 1645860
Target sequence (Q70CQ3 whole entry, looked up): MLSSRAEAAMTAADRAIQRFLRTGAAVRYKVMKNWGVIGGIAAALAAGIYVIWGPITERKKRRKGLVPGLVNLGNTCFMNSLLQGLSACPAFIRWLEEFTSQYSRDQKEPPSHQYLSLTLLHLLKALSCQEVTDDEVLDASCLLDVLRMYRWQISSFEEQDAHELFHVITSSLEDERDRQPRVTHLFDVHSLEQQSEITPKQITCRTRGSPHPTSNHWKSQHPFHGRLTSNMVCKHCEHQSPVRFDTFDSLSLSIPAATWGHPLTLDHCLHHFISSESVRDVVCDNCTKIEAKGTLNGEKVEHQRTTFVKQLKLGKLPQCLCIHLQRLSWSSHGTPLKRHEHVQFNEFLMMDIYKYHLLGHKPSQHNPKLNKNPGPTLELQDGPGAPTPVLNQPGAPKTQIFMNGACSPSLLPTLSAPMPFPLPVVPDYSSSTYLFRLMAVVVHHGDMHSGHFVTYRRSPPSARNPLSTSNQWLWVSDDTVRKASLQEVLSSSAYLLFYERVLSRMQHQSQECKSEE
An asterisk follows results filed as active. Sampled rows, rich in hits. Any-hit rate of the full collection: about 12%. Rule as the data show it: active = inhibition above about 30%; inactive = the rest.

Results for COc1ccc2nc(NC(=O)C3c4ccccc4C(=O)N(C)C3c3cccs3)sc2c1 (stereo unspecified) ?
USP8 inh: 6; USP17 block: -8; USP30 block: -10

Results for COc1ccc(NC(=O)N2CCCCCC2c2ccc(C)s2)cc1OC (stereo unspecified) ?
USP8 inh: 3; USP17 block: -9; USP30 block: -5

What do the screens show for `COc1ccc(NS(=O)(=O)c2cc(NC(=O)CCC(=O)c3ccc(F)cc3)ccc2C)cc1`?
USP8 inh: 2; USP17 block: -8; USP30 block: 36*

What do the screens show for `COCCN1C(=O)c2ccccc2C(C(=O)Nc2cc(C)ccn2)C1c1cccs1` (stereo unspecified)?
USP8 inh: 16; USP17 block: 9; USP30 block: 33*

How did CC(C)OC(=O)c1cc2c(ccn2C)n1CC(=O)N(Cc1ccc(Cl)cc1)c1ccccc1 do in these assays?
USP8 inh: 67*; USP17 block: 12; USP30 block: -48

Results for Cc1ccc(-c2nc(NC(=O)COc3ccc(Cl)cc3)no2)cc1 ?
USP8 inh: 93*; USP17 block: 93*; USP30 block: -2

Results for Cc1cc(C)c2cc3c(nc2c1)OC(=O)N(Cc1ccco1)C3 ?
USP8 inh: 19; USP17 block: 56*; USP30 block: 30

What do the screens show for `C=C1NC(=O)c2c(sc(C(=O)OCC(=O)NCCCc3ccccc3)c2C)N1`?
USP8 inh: 30; USP17 block: 10; USP30 block: 9

What do the screens show for `CC1CN(S(=O)(=O)c2cccc(C#N)c2)Cc2ccccc2N1C` (stereo unspecified)?
USP8 inh: 2; USP17 block: 7; USP30 block: 3

Results for CCOc1ccc(-c2nc(Cn3nnc(C(=O)Nc4ccccc4C)c3C)c(C)o2)cc1 ?
USP8 inh: 19; USP30 block: 43*

How did Cn1cc(-c2cnc(N3CCOCC3)nc2)cc1C(=O)N1CCN(c2ccccc2)CC1 do in these assays?
USP8 inh: -150; USP17 block: 0; USP30 block: -33

Results for O=C(c1cnc2oc3ccccc3c2c1)c1ccccc1O ?
USP8 inh: 10; USP17 block: 12; USP30 block: -3

How did O=C(CSc1cn(CC(=O)N2CCCCC2)c2ccccc12)Nc1ccc2c(c1)OCO2 do in these assays?
USP8 inh: -25; USP17 block: 8; USP30 block: 18

What do the screens show for `CC(=O)C1=C(O)[C@@]2(O)C(=O)c3c(c(C)c4ccc(C)c(O)c4c3O)C[C@H]2[C@@H](N)C1=O`?
USP8 inh: -104; USP17 block: 49*; USP30 block: -126

What do the screens show for `Cc1ccccc1-c1nc(CS(=O)(=O)CC(=O)Nc2ccccc2Cl)c(C)o1`?
USP8 inh: 9; USP17 block: 11; USP30 block: 4

What do the screens show for `CN(C)S(=O)(=O)c1ccc(N/C=C/c2ncc(C(F)(F)F)cc2Cl)cc1`?
USP8 inh: 27; USP17 block: -8; USP30 block: -71

What do the screens show for `O=C(Cn1ccc2ccc([N+](=O)[O-])cc21)N1CCc2ccccc21`?
USP8 inh: -165; USP17 block: -80; USP30 block: -260

What do the screens show for `COc1ccc(CCNC(=O)CCCCn2c(=O)c3ccccc3n(Cc3cccc(F)c3)c2=O)cc1OC`?
USP8 inh: -3; USP17 block: 60*; USP30 block: 55*

How did Cn1cncc1-c1nnc([C@H]2CCN(Cc3cccc(C#N)c3)C2)o1 do in these assays?
USP8 inh: -17; USP17 block: -34; USP30 block: 2

Results for CCOc1ccc(CN2C(=O)c3ccccc3C2C(=O)NCc2ccccc2OC)cc1 (stereo unspecified) ?
USP8 inh: 17; USP17 block: 40*; USP30 block: 33*

How did CN(C(=O)NC1CCCC1)c1nc2c(s1)CN(Cc1ccccc1)C2=O do in these assays?
USP8 inh: -19; USP17 block: -3; USP30 block: -29

What do the screens show for `CC(C)N1C[C@@H]2C[C@H](NS(=O)(=O)c3ccccc3)CN2Cc2ccccc21`?
USP8 inh: -81; USP17 block: -161; USP30 block: inactive

Results for Cc1ccc(NCCn2c(C)cn3c4c(=O)[nH]c(=O)n(C)c4nc23)cc1 ?
USP8 inh: 0; USP17 block: -11

What do the screens show for `COc1cccc(NC(=O)CSc2ncnc3c2sc2nc(C)c4c(c23)CC(C)(C)OC4)c1`?
USP8 inh: 3; USP17 block: -8; USP30 block: 20

What do the screens show for `CC(C)Cn1c(CN2CCOCC2)nnc1SCC(=O)c1ccc(F)cc1`?
USP8 inh: -25; USP17 block: -14; USP30 block: -5

How did C=CCc1ccc(O[C@H]2O[C@@H](CO[C@@H]3O[C@@H](C)[C@H](O)[C@@H](O)[C@H]3O)[C@H](O)[C@@H](O)[C@@H]2O)c(OC)c1 do in these assays?
USP8 inh: -2; USP17 block: -12; USP30 block: 19

Results for CCc1ccccc1NC(=O)NC1CCN(c2nc3cccnc3n(CC)c2=O)CC1 ?
USP8 inh: -9; USP17 block: 1; USP30 block: -56

How did COc1c(C)cnc2c1c(=O)n(CC(=O)NCc1ccc3c(c1)OCO3)c(=O)n2C do in these assays?
USP8 inh: 13; USP17 block: 22; USP30 block: 36*

Results for O=C(CCCn1c(=O)[nH]c2cc(Cl)ccc2c1=O)NC1CCN(Cc2ccccc2)CC1 ?
USP8 inh: 3; USP17 block: 2; USP30 block: 1

Results for Cc1cc(C(=O)NCc2ccc(C)o2)c2cccc(C)c2n1 ?
USP8 inh: -32; USP17 block: -41; USP30 block: -46

How did O=C(Nc1cnc2ccccc2c1)N1CCCCCC1 do in these assays?
USP8 inh: 2; USP17 block: -9; USP30 block: 0

What do the screens show for `O=C(C1CC1)N1CCC2(C1)c1ccccc1S(=O)(=O)N2Cc1ccc(F)cc1` (stereo unspecified)?
USP8 inh: 8; USP17 block: 14; USP30 block: 36*

What do the screens show for `CC(=O)NC(Cc1ccc(F)cc1)C(=O)NC1CCN(c2c(Cc3ccccc3)c(C)nc3ncnn23)CC1` (stereo unspecified)?
USP8 inh: -11; USP17 block: -40; USP30 block: -24

Results for CCOC(=O)C(C)Sc1ncnc2c1sc1nc(N3CCCC3)c3c(c12)CC(C)(C)OC3 (stereo unspecified) ?
USP8 inh: 46*; USP17 block: -7; USP30 block: -70

How did CC1CCN(S(=O)(=O)c2cn(CC(=O)Nc3cccc(-c4ccno4)c3)cn2)CC1 do in these assays?
USP8 inh: -5; USP17 block: 50*; USP30 block: -25

What do the screens show for `COc1ccc2c(c1)C(=O)N(CCc1ccc(S(=O)(=O)NC(=O)NC3CCCCC3)cc1)C(=O)C2(C)C`?
USP8 inh: 17; USP17 block: 28; USP30 block: 47*

What do the screens show for `CCn1c(COc2ccc3c(c2)OCO3)nnc1SCc1ccc([N+](=O)[O-])cc1`?
USP8 inh: -117; USP17 block: -1; USP30 block: 16

Results for CN1CCc2c(sc(NC(=O)CSc3ccc(F)cc3)c2C(N)=O)C1 ?
USP8 inh: -158; USP30 block: -10

How did COc1ccc(CNC(=O)c2ccc(N3C(=O)[C@@H]4Cc5ccccc5CN4C3=O)cc2)cc1OC do in these assays?
USP8 inh: 7; USP17 block: -10; USP30 block: -37

What do the screens show for `O=C(Nc1ccc2c(c1)OCO2)C1CC(=O)N(c2ccc3c(c2)OCCO3)C1` (stereo unspecified)?
USP8 inh: -3; USP17 block: 15; USP30 block: -12
